# Compound activity from PubChem.
# CRFR2-BP ag = agonists of human CRF-binding protein/CRF-R2 receptor complex | 0.46% of 350,000 active | AID 588473 | HEK293 CRF-R2/CRF-BP, calcium dye fluorescence (FLIPR); percent of saturating CRF peptide response | activation, % at 13.2 µM;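 active means activation of at least 50%, plus an integration ratio under a set limit after plate pattern correction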;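 further: plate controls were neutral control wells without compound for no effect and CRF at EC100 for full effect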
# CRFR2-BP antag = blocks CRF-induced signaling of the CRF-BP/CRF-R2 complex. HEK293 CRF-R2/CRF-BP, CRF-induced calcium fluorescence. inhibition, % at 11.8 µM. 0.59% of 350,000 active. AID 588475;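 active means inhibition of the ligand-induced calcium signal above about 50% at the single tested concentration, limit read from the data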
# MEKK3 PB1 HTS = raises or lowers MEK5 binding to the human MEKK3 PB1 domain; binding response (% of control), % at 10 µM; Q99759; bead-based flow cytometry, Alexa488-MEK5 binding to MEKK3; actives lie on both sides; 0 = blocked by unlabeled MEK5, 100 = vehicle; 1.4% of 290,000 active; AID 1529;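 active means binding response more than 3 SD above or below the average of its plate-row segment, actives on both sides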;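 further: Alexa488 bead fluorescence after subtracting the streptavidin-only scavenger bead signal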
# Target sequence (Q99759 whole entry, looked up, the tested form may be a part): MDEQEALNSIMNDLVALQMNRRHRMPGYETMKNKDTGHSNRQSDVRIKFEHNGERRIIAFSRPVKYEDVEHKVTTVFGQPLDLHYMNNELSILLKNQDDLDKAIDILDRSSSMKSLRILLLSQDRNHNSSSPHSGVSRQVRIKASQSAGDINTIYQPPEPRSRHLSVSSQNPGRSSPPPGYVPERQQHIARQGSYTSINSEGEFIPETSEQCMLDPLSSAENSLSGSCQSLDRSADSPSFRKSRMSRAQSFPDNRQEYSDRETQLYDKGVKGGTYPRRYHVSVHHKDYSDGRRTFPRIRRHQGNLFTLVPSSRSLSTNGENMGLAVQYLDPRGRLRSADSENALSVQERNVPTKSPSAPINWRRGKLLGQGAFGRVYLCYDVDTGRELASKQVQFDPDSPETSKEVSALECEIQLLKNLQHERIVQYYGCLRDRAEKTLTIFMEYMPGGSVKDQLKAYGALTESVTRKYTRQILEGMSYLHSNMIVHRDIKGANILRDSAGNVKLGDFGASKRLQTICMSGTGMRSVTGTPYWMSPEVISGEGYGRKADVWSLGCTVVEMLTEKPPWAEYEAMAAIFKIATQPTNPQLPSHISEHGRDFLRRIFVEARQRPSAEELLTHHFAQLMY
# MEKK2mut PB1 HTS = signal of MEK5 binding to mutant human MEKK2 PB1 domain; percent response, % at 10 µM; 0.35% of 290,000 active; bead flow cytometry, Alexa488-MEK5 binding to MEKK2 mutant; in the data active means percent response above about 24%, passing the limit was not always enough
# ABCB6 inh 2 = inhibitors of human ABC transporter ABCB6 | Q9NP58 | K562-ABCB6 porphyrin accumulation, flow cytometry, 1 h; stronger effect = lower value | fluorescence ratio to DMSO, % at 10 µM | 0.19% of 360,000 active;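 active means fluorescence ratio to DMSO below 75%, the collection mean minus 3 SD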;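 further: signal is porphyrin accumulated inside mitochondria; 100% equals median channel fluorescence of DMSO control wells; lower ratio means ABCB6 inhibition with less porphyrin fluorescence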
# MEKK2 WT-MEK5 = raises or lowers MEK5 binding to wildtype human MEKK2 PB1 domain; binding response (% of control), % at 10 µM; 1.1% of 290,000 active; bead flow cytometry, Alexa488-MEK5 binding to MEKK2 WT; actives lie on both sides; Q9Y2U5; in the data active means binding response below about 67% or above about 130%
# MEKK2wt confirm = raises or lowers MEK5 binding to wildtype human MEKK2, retest; binding response (% of control), % at 10 µM; bead flow cytometry, Alexa488-MEK5 binding to MEKK2 WT; actives lie on both sides; shares compounds with MEKK3 PB1 HTS; 2.4% of 5,900 active; in the data active means binding response below about 16% or above about 210%; inactive means in between
# MEKK2mut confirm = signal of MEK5 binding to mutant human MEKK2, retest. bead flow cytometry, Alexa488-MEK5 binding to MEKK2 mutant. 2% of 5,900 active. AID 1893. percent response, % at 10 µM. shares compounds with MEKK3 PB1 HTS; in the data active means percent response mostly above about 71%, no sharp cut-off; inactive means mostly below about 38%;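 further: higher means compound restores mutant binding toward wildtype level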
# MEKK3 confirm = MEKK3-MEK5 PB1 inhibition, single concentration confirmation; 1.8% of 5,900 active; shares compounds with MEKK3 PB1 HTS; AID 1894; bead flow cytometry, Alexa488-MEK5 binding to MEKK3; stronger effect = lower value; binding response (% of control), % at 10 µM;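 active means binding response below 72% of control, or above a set upper limit, though filed actives all read lower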;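 further: 100% = DMSO only wells and 0% = binding blocked by excess unlabeled MEK5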
# Numbers without * were called inactive; · = not tested or not shown; ! = not confirmed by another sample; [ ] = remark or other dose. Hits are enriched below; roughly 2.9% of the tested compounds scored in any of these assays.
SMILES,CRFR2-BP ag,CRFR2-BP antag,MEKK3 PB1 HTS,MEKK2mut PB1 HTS,ABCB6 inh 2,MEKK2 WT-MEK5,MEKK2wt confirm,MEKK2mut confirm,MEKK3 confirm
COc1ccc(Cn2c(SCc3ccccc3C)nc3cc(OC)c(OC)cc3c2=N)cc1,·,·,118,96*,90,278*,252*,79*,113
COc1ccc(C(=O)NC2CC(C)(C)Cc3c2cnn3-c2ccccc2)cc1OC (stereo not given),1,-4,101,3,102,105,·,·,·
CCS(=O)(=O)c1nc(S(=O)(=O)c2ccc(C)cc2)c(N2CCN(C)CC2)s1,0,-31,99,0,99,99,·,·,·
CCOC(=O)C(NC(=O)NCc1ccc(F)cc1)(OCC)C(F)(F)F (stereo not given),0,12,128*,4,102,107,104,1,103
CCc1c(C)c2ccc(OCC(=O)NCC3CCC(C(=O)O)CC3)cc2oc1=O (stereo not given),-1,8,102,3,102,100,·,·,·
O=C(CSc1nc2ccccc2c(=O)n1-c1ccccc1)N1CCN(CCO)CC1,-1,21,2.0*[inhibitor],-21,99,3.0*[inhibitor],96,1,104
CCC1CCCCN1S(=O)(=O)c1ccc(C(=O)N(CCCN(C)C)c2nc3cc4c(cc3s2)OCO4)cc1 (stereo not given),11,-15,109,24*,104,156*,144,31,106
CCC(C)n1c(SCC(=O)Nc2ccccc2C(F)(F)F)nc2ccsc2c1=O (stereo not given),-4,11,95,-6,80,93,·,·,·
N=C1CCCN1CC(=O)c1ccc(Br)cc1,3,-24,143*,0,103,108,100,-3,102
CCOC(=O)c1c(-c2cccc3ccccc23)csc1NC(=O)C1C2CCC(O2)C1C(=O)O (stereo not given),-1,-4,113,-1,96,100,·,·,·
Cc1cccc(C(=O)N(Cc2cccs2)C2CCS(=O)(=O)C2)c1 (stereo not given),-1,-1,102,3,99,100,·,·,·
O=C(OCCC1Oc2cccnc2NC1=O)c1ccc([N+](=O)[O-])cc1 (stereo not given),·,·,74*[inhibitor],-9,·,75,100,-1,99
Cc1ccc(/C=N/NC(=O)c2ccoc2C)o1,0,12,130*,1,96,110,106,7,108
O=C(NC(=S)N1CCN(c2ccc(O)cc2)CC1)c1cccs1,-1,-2,93,-1,85,99,·,·,·
COc1ccc(OC)c(N/C(=N/C(=S)Nc2ccccc2)Nc2nc(C)cc(C)n2)c1,2,-12,48*[inhibitor],-49,101,54,88,-4,99
Cc1ccc(C(=O)O/N=C(\N)c2ccc(Br)cc2)cc1C,-1,29,2.0*[inhibitor],-15,95,1.0*[inhibitor],102,6,102
OCC1(Cc2cccc(Cl)c2)CCCN(Cc2ccc(F)c(F)c2)C1 (stereo not given),1,-18,100,2,98,107,·,·,·
c1ccc(-c2cc(NCCN3CCCCC3)c3ccccc3n2)cc1,-1,8,111,23,103,139*,119,10,105
C=CC[C@@H](CC(=O)NCCO)C(=O)N[C@H](C)COC(=O)[C@@H](CC=C)Cc1ccc(F)cc1,-2,3,·,·,97,·,·,·,·
Cc1cccc(NC(=O)Cn2c([N+](=O)[O-])cnc2C)c1C,·,·,136*,1,·,112,104,0,104
CCOc1cc(Br)c(C(C)NC(=O)c2cccnc2)cc1OCC (stereo not given),0,-5,·,·,94,·,·,·,·
O=C(NC(=S)Nc1ccc(CN2CCOCC2)cc1)c1cccc([N+](=O)[O-])c1,2,9,145*,-1,104,105,106,2,105
COCCn1c(SCC(=O)Nc2ccc(NC(C)=O)cc2)nc2ccccc2c1=O,0,0,100,0,132,99,·,·,·
C/C(CC(=O)Nc1cccc(Cl)c1Cl)=N\NC(=O)C(=O)N1CCCC1,0,0,98,2,96,99,·,·,·
COc1ccc2ccccc2c1CN1CCCC(CO)C1 (stereo not given),-1,-43,99,-4,90,99,·,·,·
SMILES,CRFR2-BP ag,CRFR2-BP antag,MEKK3 PB1 HTS,MEKK2mut PB1 HTS,ABCB6 inh 2,MEKK2 WT-MEK5,MEKK2wt confirm,MEKK2mut confirm,MEKK3 confirm
CCOc1ccc(N(CC(=O)Nc2c(C)n(C)n(-c3ccccc3)c2=O)S(=O)(=O)c2ccc(F)cc2)cc1,-2,-14,101,3,98,102,·,·,·
CC[C@H](C)[C@@H](CN[C@H](CCCCNC)CNC)NCC1CCCC1,-1,9,104,8,97,141*,114,8,106
CCOC(=O)c1c(C)n(-c2ccc(C)cc2)c2ccc(OCC(O)CNCC3CCCO3)cc12 (stereo not given),-1,-38,53,-7,98,124,·,·,·
COc1ccc(-c2cc(Cl)cc3c(=O)c4ccccc4n(C)c23)cc1F,4,-1,94,-6,96,66*[inhibitor],75,-16,96
CN(C)CCCOc1ccc2c(c1)Sc1ccccc1CC2=O,5,-5,96,0,100,109,·,·,·
CCCCn1c(N)c(N(CCOC)C(=O)COC(=O)COc2ccc(CC)cc2)c(=O)[nH]c1=O,0,-2,·,·,105,·,·,·,·
COc1ccccc1CNC(=O)CSc1nnc2c(n1)[nH]c1ccc(F)cc12,-2,-8,102,-1,95,100,·,·,·
CCCc1nnc(NS(=O)(=O)c2ccc(C)cc2)o1,-2,26,·,·,90,·,·,·,·
O=C(Nc1cccc2ccccc12)NC1Cc2ccccc2C1,-1,10,73*[inhibitor],-10,104,82,111,3,98
Cc1ccc(NS(=O)(=O)c2c(C)[nH]c(C)c2C(=O)N2CCCCC2)c(Cl)c1,0,-4,98,-2,102,96,·,·,·
N#C/C(=C\c1ccc(OCc2ccccc2)cc1)C(N)=O,-6,-86,131*,1,90,114,93,-2,93
COc1ccccc1CNS(=O)(=O)c1c(C(=O)N2CCCCC2)c(C)n(C)c1C,0,-9,100,0,96,101,·,·,·
CN(C)c1cccc(CNC(=O)c2csc([C@H]3C[C@H](O)[C@@H](CO)O3)n2)c1,·,·,·,·,96,·,·,·,·
